Molecules are shown by their SMILES. This is part of a sample that, as a whole, favours compounds with a hit. Of some 79,000 tested, about 15% had one in any assay. Values without a mark were called inactive. Active and inactive are the calls of the source. No stated cut-off is given here; in the data, active means growth inhibition above about 70%; inactive means the rest.

Test [1] can be described thus: NCI Yeast Anticancer Drug Screen. Data for the rad50 strain (AID 155).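 Further: 0% = growth of vehicle-only cultures of the same strain.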 To be noted: S. cerevisiae rad50 strain growth inhibition; at 50.0 µM; active compounds read high. The method in brief:
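A DNA repair-deficient yeast mutant serves as the test organism; compound-induced growth inhibition is calculated against vehicle-treated cells.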

The nature of test [2]: NCI Yeast Anticancer Drug Screen. Data for the mec2-1 strain (AID 157). The following applies: S. cerevisiae mec2-1 strain, at 50.0 µM, active compounds read high. In outline:
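Yeast mec2-1 mutant treated with compound. Readout: growth inhibition vs vehicle controls.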

Test [3] can be described thus: NCI Yeast Anticancer Drug Screen. Data for the sgs1 mgt1 strain (AID 161).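 Further: 0% = growth of cultures given vehicle only.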 To be noted: S. cerevisiae sgs1 mgt1 strain, at 50.0 µM, active compounds read high. In outline: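 Test agents were incubated with a DNA-repair-mutant yeast strain. Growth was then read and compared against vehicle-treated controls.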
A short description of test [4]: NCI Yeast Anticancer Drug Screen. Data for the cln2 rad14 strain (AID 165).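 Further: 0% = growth equal to vehicle treated cultures.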 To be noted: S. cerevisiae cln2 rad14 strain, at 50.0 µM, active compounds read high. In outline:
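cln2 rad14 yeast strain; compound exposure; growth inhibition read vs vehicle controls.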

Test [5] in a line: NCI Yeast Anticancer Drug Screen. Data for the bub3 strain (AID 167). The following applies: S. cerevisiae bub3 mutant strain, at 50.0 µM, active compounds read high. In outline:
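Inhibition values come from growth of compound-treated mutant yeast normalised to vehicle-treated controls.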

A short description of test [6]: NCI Yeast Anticancer Drug Screen. Data for the mlh1 rad18 strain (AID 175). The following applies: S. cerevisiae mlh1 rad18 strain growth inhibition; at 50.0 µM; active compounds read high. The method in brief:
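Yeast w/ defined DNA-repair lesions; compound exposure; growth vs vehicle controls → % inhibition.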

Consider `CCCCCCCCCCCCCCNC(=O)C(C)O` (stereo unspecified), for which the growth inhibition is 2% in test [1]; -23.8% in test [2]; -15.7% in test [3]; -35.2% in test [4]; 11.3% in test [5]; -2.2% in test [6].
As to `Cc1cc(C)c(OCC(O)CO)c(C)c1` (stereo unspecified), the growth inhibition was 2.45% in test [1]; -26.1% in test [2]; 14.7% in test [3]; -10.1% in test [4]; 5.9% in test [5]; -8.8% in test [6].
As for `Cc1cc(Br)cc(C)c1NC(=O)C(=O)C(C(=O)c1ccncc1)C1OC(=O)c2ccccc21` (stereo unspecified), the growth inhibition was -12.6% in test [1]; -31.1% in test [2]; -51.9% in test [3]; 15.8% in test [4]; 16.2% in test [5]; -7.35% in test [6].
As to `CC(C)C(NC(=O)c1ccccc1C(=O)O)c1ccccc1` (stereo unspecified), the growth inhibition in test [1] was 6.3%; in test [2] it was -7.35%; in test [3], 7.1%; in test [4], 4.45%; in test [5], 29.6%; in test [6] it was -3.7%.
Consider `CCSc1cc(=O)n(C)c(=O)n1C`, for which the growth inhibition in test [1] is 13.6%; in test [2], 7.15%; in test [3], 21.3%; in test [4] it was 4.55%; in test [5], 5.25%; in test [6], -10.5%.
Consider `C(/C=C/c1ccccc1)=Nc1ccc2c(c1)Cc1ccccc1-2`, for which the growth inhibition was 0.4% in test [1]; -0.35% in test [2]; -25.8% in test [3]; -27.9% in test [4]; -15.8% in test [5]; 9.9% in test [6].
For `CC(=O)c1cccc(NC(=O)Oc2ccc(C(=O)OCc3ccccc3)cc2)c1`, the growth inhibition in test [1] is 71.2% (active); in test [2] it was 88.9% (active); in test [3], 80.7% (active); in test [4], 42.8%; in test [5] it was 92.2% (active); in test [6] it was 92.9% (active).
For the compound `COc1ccc(Cc2cc(OC)c(OC)c(OC)c2)cc1`, the growth inhibition in test [1] is 13.2%; in test [2], -0.3%; in test [3] it was 7.7%; in test [4], 0%; in test [5], 31.8%; in test [6], -27.6%.
For `Cc1cc2ccccc2c2cc3ccccc3cc12`, the growth inhibition was -2.35% in test [1]; -6.4% in test [2]; 8.45% in test [3]; 11.8% in test [4]; -2.05% in test [5]; 7.75% in test [6].
Turning to `C(=N\NC1=NCCN1)/c1ccccc1`, the growth inhibition in test [1] is -1.35%; in test [2] it was -9.05%; in test [3] it was 5.6%; in test [4], -36.8%; in test [5], -7.4%; in test [6], 13.3%.
Consider `CCOC(=O)C(=CN1CCCc2ccccc21)C(=O)OCC`, for which the growth inhibition in test [1] is 5.05%; in test [2], -17.1%; in test [3], 13.6%; in test [4] it was -35%; in test [5] it was 5.4%; in test [6] it was -6.15%.
`CCCCCCCCCCCCCCCCN1C(=O)C2C(C1=O)C1(Cl)C(Cl)=C(Cl)C2(Cl)C1(Cl)Cl` (stereo unspecified): the growth inhibition was 7.85% in test [1]; -6.3% in test [2]; -2.55% in test [3]; -0.65% in test [4]; -4.6% in test [5]; 10.2% in test [6].
For `CCN1C(=O)C(=O)C(CC)(CC)C1=O`, the growth inhibition in test [1] was -8.4%; in test [2], -1.75%; in test [3], -7%; in test [4], -8.25%; in test [5], 0.85%; in test [6], -13.6%.
Take `O=C(O)CNC(=O)CNC(=O)CNC(=O)CNC(=O)CNC(=O)OCc1ccccc1`: the growth inhibition in test [1] was 38.2%; in test [2] it was -0.25%; in test [3] it was 15.2%; in test [4], 28.1%; in test [5], -0.95%; in test [6] it was 17.4%.
For the compound `Cc1c(C(CC(=O)c2ccccc2)C(=O)O)c2ccccc2n1C` (stereo unspecified), the growth inhibition in test [1] is 2.05%; in test [2] it was -25.3%; in test [3], 23.2%; in test [4], -32.3%; in test [5], 52%; in test [6] it was -11.4%.
With `CCCCc1nc(C)oc1C(C)C`, the growth inhibition is -31.2% in test [1]; -15.8% in test [2]; -8.05% in test [3]; -5.45% in test [4]; -23.9% in test [5]; -8.2% in test [6].
Consider `O=c1[nH]c(/C=C(\O)c2ccncc2)nc2ccccc12`, for which the growth inhibition in test [1] was -7.6%; in test [2] it was -23.2%; in test [3], -6.45%; in test [4], 12%; in test [5] it was -9%; in test [6] it was -17.9%.
As for `CCOC(=O)N/N=C(\Cc1ccccc1)OCC`, the growth inhibition in test [1] is 16%; in test [2], 13.2%; in test [3], 8.45%; in test [4], 13.7%; in test [5], 14.6%; in test [6], 39.2%.
As to `COc1cc2c(cc1C(CC(C)=O)c1cc(OC)c(OC)c(OC)c1)OCO2` (stereo unspecified), the growth inhibition in test [1] is -11.6%; in test [2], -10.2%; in test [3], -12%; in test [4], -5.3%; in test [5], 11%; in test [6], -6.15%.
As to `O=C1c2ccccc2-c2ccc(N=Cc3cccs3)cc21`, the growth inhibition in test [1] was 30.9%; in test [2], -5.65%; in test [3] it was -3.35%; in test [4], 9.4%; in test [5], 33.5%; in test [6], 11.7%.
Turning to `CCc1nc(-c2ccccc2)nc2c1nc(-c1cccc(C)c1)n2Nc1ccccc1`, the growth inhibition in test [1] is 1.45%; in test [2], 3.1%; in test [3], -6.15%; in test [4], -3%; in test [5], -1.6%; in test [6], 24.1%.
Turning to `COCCCC12C=C(OC)C(=O)C=C1OC(c1cc(OC)c(OC)c(OC)c1)C2C` (stereo unspecified), the growth inhibition in test [1] was 0%; in test [2] it was -13.1%; in test [3] it was -36%; in test [4], -18%; in test [5], -32.5%; in test [6], -14.5%.
On to `O=NN(CCCl)C(=O)NC1CCC(CC(=O)O)CC1` (stereo unspecified), for which the growth inhibition in test [1] is 19.1%; in test [2], 6.1%; in test [3], -9.25%; in test [4], -8.7%; in test [5], 2.9%; in test [6], -6.85%.
For `CCOc1ccc(/C=C2\CCc3ccccc3C2=O)cc1`, the growth inhibition in test [1] was 16.4%; in test [2] it was 16.6%; in test [3], 22.7%; in test [4] it was 20.9%; in test [5], 26.9%; in test [6], 21.6%.
For `C/C=C(/C(=O)NC(N)=O)C(C)C`, the growth inhibition was -3.65% in test [1]; 3.15% in test [2]; -20.1% in test [3]; -48.3% in test [4]; -2.55% in test [5]; -2.85% in test [6].
As to `Cc1ccc(Cl)nn1`, the growth inhibition is 10% in test [1]; -1.25% in test [2]; -2.55% in test [3]; -3.3% in test [4]; 12.9% in test [5]; 2.1% in test [6].
Consider `COc1ccc(C(O)C(O)(c2ccccc2)c2ccc(OC)cc2)cc1` (stereo unspecified), for which the growth inhibition in test [1] is -6.05%; in test [2], -4.1%; in test [3] it was -6.3%; in test [4], -19.1%; in test [5], 19.9%; in test [6], -11.6%.
`Nc1nc(N)nc(-c2cc(Br)ccc2N)n1`: the growth inhibition in test [1] is 51.6%; in test [2], -0.3%; in test [3], 12.4%; in test [4], 19.1%; in test [5], 30.4%; in test [6], 7.5%.
On to `O=C(O)c1cc(-c2cccs2)c(C(=O)O)s1`, for which the growth inhibition in test [1] was -4.2%; in test [2], 5.35%; in test [3], -18.2%; in test [4], -19.1%; in test [5], -11.1%; in test [6], 2.1%.
`CCCCCC(C(C)=O)C(C)=O`: the growth inhibition in test [1] was -17.5%; in test [2] it was -19.6%; in test [3] it was -15.1%; in test [4], 0.45%; in test [5], -15.8%; in test [6], -15.6%.
As to `CCN(CC)CCCNc1ccnc2ccc(Cl)cc12`, the growth inhibition was -9.9% in test [1]; -15.6% in test [2]; 5.45% in test [3]; -17.9% in test [4]; 13.9% in test [5]; 2.55% in test [6].
In the case of `S=c1ccc2ccccc2[nH]1`, the growth inhibition in test [1] is -16.9%; in test [2], -8.15%; in test [3], -0.75%; in test [4], -13%; in test [5], -16.1%; in test [6] it was -13.8%.
As for `Nc1c(S(=O)(=O)O)cc(Br)c2c1C(=O)c1ccccc1C2=O`, the growth inhibition is 54.5% in test [1]; 15.8% in test [2]; 38.7% in test [3]; 38% in test [4]; 45.8% in test [5]; 56.4% in test [6].
On to `CC(C)c1ccc(/C=N\N(C)C)cc1`, for which the growth inhibition in test [1] is 2.3%; in test [2] it was 2.05%; in test [3] it was -13.8%; in test [4], -5.6%; in test [5] it was -2.9%; in test [6], -1.75%.
`N#CC1=CN(Cc2ccccc2)C(c2ccccc2)C=C1` (stereo unspecified): the growth inhibition in test [1] was 23.2%; in test [2] it was -2.15%; in test [3], -3.9%; in test [4] it was 4.65%; in test [5] it was 35.9%; in test [6] it was 27%.
For the compound `C=CCCC12CCCC(=O)C1Sc1ccc3ccccc3c12` (stereo unspecified), the growth inhibition is 9.8% in test [1]; -3.85% in test [2]; 11.3% in test [3]; 10.8% in test [4]; 35.3% in test [5]; 7.15% in test [6].
Regarding `Cc1ccc(OCC2OC(n3cnc4c(N(C)C)nc(Br)nc43)CC2Oc2ccc(C)cc2)cc1` (stereo unspecified), the growth inhibition in test [1] is 17.5%; in test [2] it was -4.8%; in test [3], 13.1%; in test [4], 12.6%; in test [5], 2.45%; in test [6] it was -17%.
`COC(=O)C(N)Cc1ccc(O)c(O)c1` (stereo unspecified): the growth inhibition is 20.1% in test [1]; 4.7% in test [2]; 8.1% in test [3]; 10.8% in test [4]; 22.9% in test [5]; 48.5% in test [6].
As to `NCCSSC/C=C\CSSCCN`, the growth inhibition was 2.65% in test [1]; 1.5% in test [2]; -24.1% in test [3]; 16.2% in test [4]; -15.8% in test [5]; -12.9% in test [6].
Take `Cc1nc2ccccc2[nH]1`: the growth inhibition in test [1] is 3.8%; in test [2], -31.1%; in test [3] it was -4%; in test [4], 5.85%; in test [5] it was 3.45%; in test [6], 8.8%.
`Cc1ccc(S(=O)(=O)N2CCC(C(=O)O)(c3ccccc3)CC2)cc1`: the growth inhibition in test [1] was -14.9%; in test [2], -0.9%; in test [3] it was -35.4%; in test [4], -88.5%; in test [5], -56.2%; in test [6], -9.45%.

The record behind these values is PubChem BioAssay (NCI).
